The inhibition is the relative decrease from the control value, in per cent.

The assay has as its target Glucose transporter (Leishmania mexicana) (UniProt O61059). The assay is described as follows: ST_JUDE_LEISH: Cytotoxicity at 2uM final concentration against transgenic Leishmania Mexicana promastigotes LmGT2 that are glucose transport deficient and complemented with the L. Mexicana glucose transporter 2. Activity is measured by DNA content using SYBR green in vitro. The format is functional.
`COc1ccc(CCN(C)CCOc2ccc(NC(=O)c3cccc4c(=O)c5cc(SC)ccc5[nH]c34)cc2)cc1OC`: the inhibition came out at 6.56%.

Consider `COc1ccc(NC(=O)Nc2ccc(C)c(-c3ccc(C(=O)Nc4ccncc4)cc3)c2)cc1`, for which the inhibition worked out at 0.71%.

As to `CCCC(=O)Nc1ccc(OCCCCN(Cc2ccccc2C(F)(F)F)c2ccc(C(F)(F)F)c(C#N)c2)cc1`, the inhibition worked out at 5.58%.

Regarding `Cc1c(CNCCCNc2cc(=O)c3ccccc3[nH]2)sc(C(F)=C(F)F)c1Br`, the inhibition worked out at 5.8%.

Consider `CS(=O)(=O)NCCCNCc1ccc(-c2cccc(-c3nc4cc(C(F)(F)F)ccc4[nH]3)c2)cc1`, for which the inhibition is 5.43%.

For the compound `CCCN1CCN(CCCCNc2c3ccccc3nc3ccccc23)CC1`, the inhibition is 27.7%.

For `Cc1oc(-c2ccc(Cl)cc2)cc1C(=O)NCCC1CCN(CCCCCNC(=O)/C=C/c2ccc(Cl)c(Cl)c2)CC1`, the inhibition is -2.41%.

As for `CC1=C(C(=O)Nc2cc3cn[nH]c3cc2F)C(c2ccc(Cl)c(NS(C)(=O)=O)c2)CC(=O)N1` (centres undefined), the inhibition was -2.27%.

Consider `CCOC(=O)c1ccc(NC(=O)Nc2ccc(-c3ccc(-c4nc5ccccc5[nH]4)cc3)cc2)cc1`, for which the inhibition was 3.8%.

For the compound `CCNc1c2ccc(Cl)cc2nc2ccc(OC)cc12`, the inhibition came to 1.15%.

As for `Cc1cc(=NN=Cc2ccccc2Cl)c2cc(F)ccc2[nH]1`, the inhibition worked out at 2.23%.

In the case of `OCCN1CCN(Cc2ccc(-c3ccc(-c4nc5ccccc5[nH]4)cc3)cc2)CC1`, the inhibition turned out to be 7.18%.

Consider `CCOc1cc(C(C)C)ccc1C1CCN(CCCCNC(=O)c2ccc(NC(=O)c3ccc(Cl)cc3)cc2)CC1`, for which the inhibition is 2.65%.

For `CCCCCCCN1CC[C@@H](CCCc2ccnc3ccc(OCCN4CCOCC4)cc23)[C@@H](CC)C1`, the inhibition came to 9.34%.

The values are drawn from ChEMBL document CHEMBL3433997, “St. Jude Leishmania screening dataset” (2016).
